According to the supplement of paper PMC11732987, “Enantioselective OTUD7B fragment discovery through chemoproteomics screening and high-throughput optimisation” (Communications Chemistry, 2025):

Legend:
Test in all cases: log2 ratio of Biotin-Ahx-Ub-VS probe labelling (fragment/DMSO); higher = less target engagement (more negative = stronger competition), active = hit call of the paper (q ≤ 0.05, log2 ratio ≤ -1)
Conditions in all cases: compound concentration: 200 uM; treatment time: 3 h
USP34 = USP34 (UniProt Q70CQ2)
USP34, sequence (Q70CQ2 whole entry, the tested form may be a part): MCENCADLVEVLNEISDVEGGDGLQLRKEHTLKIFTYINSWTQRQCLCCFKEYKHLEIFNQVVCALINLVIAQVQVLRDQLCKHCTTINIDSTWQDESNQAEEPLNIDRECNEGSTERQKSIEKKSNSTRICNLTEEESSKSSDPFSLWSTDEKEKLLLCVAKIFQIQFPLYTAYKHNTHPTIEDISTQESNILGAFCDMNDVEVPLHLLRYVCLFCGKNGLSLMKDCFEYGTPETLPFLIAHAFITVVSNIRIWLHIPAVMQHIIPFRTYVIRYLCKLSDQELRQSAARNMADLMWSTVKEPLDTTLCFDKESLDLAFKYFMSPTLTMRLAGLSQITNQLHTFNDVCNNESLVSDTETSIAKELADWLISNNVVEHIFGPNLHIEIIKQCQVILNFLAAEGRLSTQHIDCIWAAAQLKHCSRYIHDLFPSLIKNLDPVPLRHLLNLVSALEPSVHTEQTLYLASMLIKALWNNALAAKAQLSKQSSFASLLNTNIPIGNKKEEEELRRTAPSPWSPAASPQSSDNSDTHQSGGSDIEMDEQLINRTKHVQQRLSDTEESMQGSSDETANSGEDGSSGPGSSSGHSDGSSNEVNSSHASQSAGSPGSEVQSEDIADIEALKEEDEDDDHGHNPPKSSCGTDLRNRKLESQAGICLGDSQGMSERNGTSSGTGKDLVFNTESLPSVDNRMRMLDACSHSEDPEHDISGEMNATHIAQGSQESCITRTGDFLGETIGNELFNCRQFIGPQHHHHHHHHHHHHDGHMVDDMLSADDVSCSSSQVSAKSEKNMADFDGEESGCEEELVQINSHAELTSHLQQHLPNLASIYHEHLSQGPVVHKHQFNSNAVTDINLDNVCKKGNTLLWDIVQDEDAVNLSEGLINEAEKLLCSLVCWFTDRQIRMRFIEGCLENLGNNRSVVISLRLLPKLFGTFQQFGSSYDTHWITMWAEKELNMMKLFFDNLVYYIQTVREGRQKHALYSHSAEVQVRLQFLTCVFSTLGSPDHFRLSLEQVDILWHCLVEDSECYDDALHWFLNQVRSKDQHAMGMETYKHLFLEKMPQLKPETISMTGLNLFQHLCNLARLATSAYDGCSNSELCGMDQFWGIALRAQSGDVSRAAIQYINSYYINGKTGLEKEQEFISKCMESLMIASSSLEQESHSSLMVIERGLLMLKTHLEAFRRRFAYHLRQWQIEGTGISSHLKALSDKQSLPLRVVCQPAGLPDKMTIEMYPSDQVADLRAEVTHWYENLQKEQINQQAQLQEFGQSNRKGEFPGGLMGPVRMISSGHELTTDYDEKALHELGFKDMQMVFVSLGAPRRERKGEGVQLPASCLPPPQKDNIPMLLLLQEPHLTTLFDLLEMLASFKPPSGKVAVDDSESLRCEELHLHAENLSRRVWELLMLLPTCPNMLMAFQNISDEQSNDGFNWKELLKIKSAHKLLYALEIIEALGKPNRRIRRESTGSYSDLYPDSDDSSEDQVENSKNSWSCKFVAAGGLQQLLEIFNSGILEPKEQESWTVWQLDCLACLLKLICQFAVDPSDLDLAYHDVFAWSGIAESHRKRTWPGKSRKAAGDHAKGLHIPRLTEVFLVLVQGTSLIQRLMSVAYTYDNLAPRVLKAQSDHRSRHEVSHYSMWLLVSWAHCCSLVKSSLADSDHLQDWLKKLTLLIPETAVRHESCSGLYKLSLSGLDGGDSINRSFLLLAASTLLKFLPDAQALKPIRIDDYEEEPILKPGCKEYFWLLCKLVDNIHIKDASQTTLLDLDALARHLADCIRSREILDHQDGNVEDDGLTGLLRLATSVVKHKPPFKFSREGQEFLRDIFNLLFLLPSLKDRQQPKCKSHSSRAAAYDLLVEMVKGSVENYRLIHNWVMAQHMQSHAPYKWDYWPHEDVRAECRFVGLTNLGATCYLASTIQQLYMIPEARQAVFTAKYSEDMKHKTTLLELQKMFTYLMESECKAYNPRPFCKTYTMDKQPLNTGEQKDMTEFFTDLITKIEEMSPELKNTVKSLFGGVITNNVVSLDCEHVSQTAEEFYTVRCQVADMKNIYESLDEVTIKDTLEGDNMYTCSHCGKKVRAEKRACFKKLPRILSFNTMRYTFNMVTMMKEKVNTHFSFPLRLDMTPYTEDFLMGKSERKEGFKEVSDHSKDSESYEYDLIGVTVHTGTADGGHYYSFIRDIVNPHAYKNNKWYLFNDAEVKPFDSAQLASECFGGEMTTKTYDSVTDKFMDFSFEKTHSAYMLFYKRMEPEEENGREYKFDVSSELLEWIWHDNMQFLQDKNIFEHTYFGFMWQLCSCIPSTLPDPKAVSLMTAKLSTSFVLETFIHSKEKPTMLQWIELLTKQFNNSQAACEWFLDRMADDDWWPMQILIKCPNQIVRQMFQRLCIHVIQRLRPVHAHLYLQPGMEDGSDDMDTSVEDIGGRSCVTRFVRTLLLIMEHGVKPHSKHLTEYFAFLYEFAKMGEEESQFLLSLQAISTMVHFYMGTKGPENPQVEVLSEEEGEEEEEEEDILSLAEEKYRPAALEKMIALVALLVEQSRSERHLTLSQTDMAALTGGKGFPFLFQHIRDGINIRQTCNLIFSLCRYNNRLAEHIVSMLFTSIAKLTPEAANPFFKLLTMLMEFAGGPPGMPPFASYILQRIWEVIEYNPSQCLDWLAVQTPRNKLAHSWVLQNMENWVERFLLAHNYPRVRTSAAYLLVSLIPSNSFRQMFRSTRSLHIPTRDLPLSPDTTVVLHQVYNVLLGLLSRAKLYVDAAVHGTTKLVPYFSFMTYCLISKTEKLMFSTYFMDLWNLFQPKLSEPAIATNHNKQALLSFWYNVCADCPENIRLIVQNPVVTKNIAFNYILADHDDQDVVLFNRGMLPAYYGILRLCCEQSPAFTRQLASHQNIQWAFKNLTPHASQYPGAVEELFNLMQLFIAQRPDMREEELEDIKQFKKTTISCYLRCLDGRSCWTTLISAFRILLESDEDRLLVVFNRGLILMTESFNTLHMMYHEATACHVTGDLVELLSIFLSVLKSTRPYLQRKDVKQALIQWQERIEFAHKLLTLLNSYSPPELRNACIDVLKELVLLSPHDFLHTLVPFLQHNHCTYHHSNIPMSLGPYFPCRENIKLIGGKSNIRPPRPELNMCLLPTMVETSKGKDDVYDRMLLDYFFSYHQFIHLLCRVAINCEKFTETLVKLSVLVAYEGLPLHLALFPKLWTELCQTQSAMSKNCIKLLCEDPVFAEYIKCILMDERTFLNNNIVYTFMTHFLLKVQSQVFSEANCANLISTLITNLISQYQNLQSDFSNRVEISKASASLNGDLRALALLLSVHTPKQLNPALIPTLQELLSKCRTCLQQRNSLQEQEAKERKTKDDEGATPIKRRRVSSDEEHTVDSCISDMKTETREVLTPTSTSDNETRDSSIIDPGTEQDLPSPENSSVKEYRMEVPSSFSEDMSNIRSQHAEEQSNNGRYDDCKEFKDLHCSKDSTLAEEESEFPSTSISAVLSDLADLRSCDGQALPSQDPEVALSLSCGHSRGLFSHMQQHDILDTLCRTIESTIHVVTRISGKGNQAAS
Method in brief: (§1)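 Triplicate samples of HEK293T lysate, 495 µg each, received fragment at 200 µM or vehicle for 3 h, followed by Biotin-Ahx-Ub-VS (0.5 µM final) for 1 h. After NeutrAvidin enrichment of labelled DUBs and LysC/trypsin digestion, peptides were run by diaPASEF LC-MS/MS. The values are average log2 fragment/vehicle ratios from global-median-normalised Spectronaut label-free quantities, tested by unpaired t-test on proteins having ≥2 unique peptides.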

USP36 = biological target: T1, USP36 (UniProt Q9P275)
T1 sequence (whole entry): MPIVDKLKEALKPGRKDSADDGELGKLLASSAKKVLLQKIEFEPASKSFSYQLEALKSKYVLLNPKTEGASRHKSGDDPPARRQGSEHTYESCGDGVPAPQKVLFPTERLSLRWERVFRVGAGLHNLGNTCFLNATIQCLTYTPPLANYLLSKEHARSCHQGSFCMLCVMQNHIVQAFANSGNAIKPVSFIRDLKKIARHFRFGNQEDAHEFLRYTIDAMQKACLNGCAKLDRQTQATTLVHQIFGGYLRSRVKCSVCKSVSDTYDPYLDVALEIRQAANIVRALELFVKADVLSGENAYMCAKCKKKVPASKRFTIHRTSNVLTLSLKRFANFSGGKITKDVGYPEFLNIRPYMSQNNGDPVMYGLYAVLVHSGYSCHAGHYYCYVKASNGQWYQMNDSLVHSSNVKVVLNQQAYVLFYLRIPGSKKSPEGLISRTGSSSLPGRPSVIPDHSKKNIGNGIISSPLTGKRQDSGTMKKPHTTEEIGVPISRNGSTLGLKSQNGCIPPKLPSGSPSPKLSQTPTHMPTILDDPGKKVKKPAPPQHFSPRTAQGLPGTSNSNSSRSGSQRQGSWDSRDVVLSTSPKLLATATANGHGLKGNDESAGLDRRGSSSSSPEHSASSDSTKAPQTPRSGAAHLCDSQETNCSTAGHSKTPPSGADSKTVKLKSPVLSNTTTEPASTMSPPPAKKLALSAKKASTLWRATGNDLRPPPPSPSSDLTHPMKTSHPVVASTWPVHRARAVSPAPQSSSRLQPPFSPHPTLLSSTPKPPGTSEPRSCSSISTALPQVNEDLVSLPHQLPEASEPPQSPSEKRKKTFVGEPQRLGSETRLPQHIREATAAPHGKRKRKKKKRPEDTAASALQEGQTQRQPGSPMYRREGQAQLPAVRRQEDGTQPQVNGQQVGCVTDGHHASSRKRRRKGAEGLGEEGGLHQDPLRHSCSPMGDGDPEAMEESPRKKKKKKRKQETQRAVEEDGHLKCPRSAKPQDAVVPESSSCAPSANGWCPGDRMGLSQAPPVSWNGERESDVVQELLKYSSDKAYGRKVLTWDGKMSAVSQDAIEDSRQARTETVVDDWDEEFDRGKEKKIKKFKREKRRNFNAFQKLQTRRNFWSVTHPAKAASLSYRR
Method in brief: as §1

USP38 = biological target: T2, USP38 (UniProt Q8NB14)
T2 sequence (whole entry): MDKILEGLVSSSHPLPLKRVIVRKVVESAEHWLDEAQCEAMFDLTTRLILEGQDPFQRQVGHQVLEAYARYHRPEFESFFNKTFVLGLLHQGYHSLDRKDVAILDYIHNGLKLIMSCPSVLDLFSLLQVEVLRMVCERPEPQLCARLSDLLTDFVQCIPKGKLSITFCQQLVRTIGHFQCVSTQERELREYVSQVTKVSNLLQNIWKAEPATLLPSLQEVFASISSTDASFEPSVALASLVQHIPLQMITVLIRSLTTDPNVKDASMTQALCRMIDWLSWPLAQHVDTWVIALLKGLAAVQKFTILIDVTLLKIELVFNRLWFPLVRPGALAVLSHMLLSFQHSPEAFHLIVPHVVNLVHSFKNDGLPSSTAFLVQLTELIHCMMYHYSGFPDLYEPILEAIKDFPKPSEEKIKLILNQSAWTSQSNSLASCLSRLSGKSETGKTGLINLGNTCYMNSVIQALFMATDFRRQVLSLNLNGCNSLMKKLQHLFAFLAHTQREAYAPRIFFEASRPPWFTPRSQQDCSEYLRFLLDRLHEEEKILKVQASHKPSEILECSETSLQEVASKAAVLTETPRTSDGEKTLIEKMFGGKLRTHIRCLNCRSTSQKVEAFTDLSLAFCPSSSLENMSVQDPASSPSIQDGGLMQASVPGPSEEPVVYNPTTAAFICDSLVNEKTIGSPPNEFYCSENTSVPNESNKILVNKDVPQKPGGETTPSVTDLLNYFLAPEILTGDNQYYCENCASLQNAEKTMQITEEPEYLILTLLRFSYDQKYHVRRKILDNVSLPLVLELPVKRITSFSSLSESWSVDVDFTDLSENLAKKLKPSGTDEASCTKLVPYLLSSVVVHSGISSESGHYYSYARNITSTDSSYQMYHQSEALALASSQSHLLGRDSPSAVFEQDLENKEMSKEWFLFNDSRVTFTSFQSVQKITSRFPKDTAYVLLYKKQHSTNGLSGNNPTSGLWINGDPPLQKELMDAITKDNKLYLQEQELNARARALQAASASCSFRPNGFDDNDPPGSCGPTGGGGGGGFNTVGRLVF
Method in brief: as §1

USP39 = biological target: T3, USP39 (UniProt Q53GS9)
T3 sequence (whole entry): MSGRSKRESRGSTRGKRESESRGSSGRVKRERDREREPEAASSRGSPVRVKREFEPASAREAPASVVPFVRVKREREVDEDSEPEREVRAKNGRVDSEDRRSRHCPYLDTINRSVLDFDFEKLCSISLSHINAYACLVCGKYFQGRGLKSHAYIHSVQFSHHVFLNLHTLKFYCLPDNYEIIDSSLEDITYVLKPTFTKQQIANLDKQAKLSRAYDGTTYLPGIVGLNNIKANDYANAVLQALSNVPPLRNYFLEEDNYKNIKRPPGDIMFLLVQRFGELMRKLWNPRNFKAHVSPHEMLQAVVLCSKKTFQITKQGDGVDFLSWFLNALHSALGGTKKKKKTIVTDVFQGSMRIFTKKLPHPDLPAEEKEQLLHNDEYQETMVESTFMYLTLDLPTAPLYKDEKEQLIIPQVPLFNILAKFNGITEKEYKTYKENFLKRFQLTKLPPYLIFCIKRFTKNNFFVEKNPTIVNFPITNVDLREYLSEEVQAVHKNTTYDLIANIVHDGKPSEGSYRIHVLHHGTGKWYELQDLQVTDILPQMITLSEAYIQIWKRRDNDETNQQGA
Method in brief: as §1

USP4 = biological target: T4, USP4 (UniProt Q13107)
T4 sequence (whole entry): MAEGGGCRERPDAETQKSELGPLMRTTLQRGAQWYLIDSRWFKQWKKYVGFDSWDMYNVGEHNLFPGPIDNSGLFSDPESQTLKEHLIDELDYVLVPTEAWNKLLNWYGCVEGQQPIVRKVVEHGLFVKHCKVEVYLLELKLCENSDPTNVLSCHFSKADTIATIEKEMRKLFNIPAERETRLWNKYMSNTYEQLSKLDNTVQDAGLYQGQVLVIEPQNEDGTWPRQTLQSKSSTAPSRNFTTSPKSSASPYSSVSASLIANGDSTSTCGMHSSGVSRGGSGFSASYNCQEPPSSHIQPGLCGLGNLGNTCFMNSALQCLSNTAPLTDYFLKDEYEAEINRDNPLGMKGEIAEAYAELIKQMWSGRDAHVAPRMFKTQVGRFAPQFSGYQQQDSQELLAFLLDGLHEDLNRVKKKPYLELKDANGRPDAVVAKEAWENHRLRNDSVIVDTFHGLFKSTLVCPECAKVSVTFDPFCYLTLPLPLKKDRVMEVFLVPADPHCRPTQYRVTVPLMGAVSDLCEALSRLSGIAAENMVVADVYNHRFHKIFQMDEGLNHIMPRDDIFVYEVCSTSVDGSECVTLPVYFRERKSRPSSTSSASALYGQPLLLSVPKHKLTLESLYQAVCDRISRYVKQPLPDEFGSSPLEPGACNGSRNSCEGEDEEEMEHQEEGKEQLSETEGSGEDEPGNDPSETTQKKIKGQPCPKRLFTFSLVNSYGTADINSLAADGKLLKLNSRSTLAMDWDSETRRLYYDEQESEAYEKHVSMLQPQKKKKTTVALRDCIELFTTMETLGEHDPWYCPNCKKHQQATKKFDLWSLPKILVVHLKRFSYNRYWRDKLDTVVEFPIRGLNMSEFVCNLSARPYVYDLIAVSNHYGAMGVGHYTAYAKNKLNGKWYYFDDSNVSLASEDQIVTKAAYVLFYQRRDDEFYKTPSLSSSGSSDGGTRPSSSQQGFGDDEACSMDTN
Method in brief: as §1

Measured: log2 ratio of Biotin-Ahx-Ub-VS probe labelling

Cc1cccc(NC(=O)[C@@H]2CCCN2C(=O)CCl)n1
inactive: USP34 0.0425 | USP36 -0.0946 | USP38 -0.0719 | USP39 0.179 | USP4 -0.0817
